Test results reported in PubChem BioAssay AID1159580 (chemical genetic matrix, 2015).
The whole screen tested about 5,500 compounds, of which about 2,000 (36%) were called active. Inconclusive results (about 18%) are left out. Some of the results follow. Values without a mark were called inactive. Rule as the data show it: active = normalized growth mostly below about 0.91 (no sharp cut-off); inconclusive = no clear call, values can overlap the other calls; inactive = mostly above about 0.92.

Assay: chemical genetic growth profiling, strain panel (AID 1159580);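 also: tested at 20 µM; growth read once vehicle control cultures reached saturation at 30 °C; 1 = growth at the plate median or of vehicle wells; lower values mean less growth of the strain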
Conditions: growth OD

## C#CC1(O)CCC2C3CCC4=CC(=O)CCC4(C)C3CCC21C (stereo unspecified)
S. cerevisiae deletion strains, locus YKL009W, strain mrt4, hits give low values
  normalized growth: 0.945
S. cerevisiae deletion strains, locus YKL068W, hits give low values
  normalized growth: 0.991
S. cerevisiae deletion strains, locus YKL085W, strain MDH1 (second series), hits give low values
  normalized growth: 0.99
S. cerevisiae deletion strains, locus YKL085W, strain MDH1, hits give low values
  normalized growth: 0.99
S. cerevisiae deletion strains, locus YKL160W, strain elf1, hits give low values
  normalized growth: 0.979
S. cerevisiae deletion strains, locus YKL190W, strain CNB1, hits give low values
  normalized growth: 0.997
S. cerevisiae deletion strains, locus YKR001C, strain vps1, hits give low values
  normalized growth: 0.99
S. cerevisiae deletion strains, locus YKR026C, strain gcn3, hits give low values
  normalized growth: 0.991
S. cerevisiae deletion strains, locus YKR091W, strain srl3, hits give low values
  normalized growth: 0.977
S. cerevisiae deletion strains, locus YLL001W, strain dnm1, hits give low values
  normalized growth: 1
S. cerevisiae deletion strains, locus YLL026W, hits give low values
  normalized growth: 0.986
S. cerevisiae deletion strains, locus YLL041C, strain sdh2, hits give low values
  normalized growth: 0.998
S. cerevisiae deletion strains, locus YLR027C, strain aat2, hits give low values
  normalized growth: 0.986
S. cerevisiae deletion strains, locus YLR039C, strain RIC1, hits give low values
  normalized growth: 1.31
S. cerevisiae deletion strains, locus YLR058C, strain SHM2, hits give low values
  normalized growth: 0.986
S. cerevisiae deletion strains, locus YLR102C, strain apc9, hits give low values
  normalized growth: 0.978
S. cerevisiae deletion strains, locus YLR113W, strain HOG1, hits give low values
  normalized growth: 1.03
S. cerevisiae deletion strains, locus YLR221C, strain rsa3, hits give low values
  normalized growth: 1
S. cerevisiae deletion strains, locus YLR258W, strain gsy2, hits give low values
  normalized growth: 0.983
S. cerevisiae deletion strains, locus YLR262C, strain YPT6 (second series), hits give low values
  normalized growth: 1.05
S. cerevisiae deletion strains, locus YLR262C, strain YPT6, hits give low values
  normalized growth: 1.2
S. cerevisiae deletion strains, locus YLR268W, strain sec22, hits give low values
  normalized growth: 0.987
S. cerevisiae deletion strains, locus YLR320W, strain mms22, hits give low values
  normalized growth: 0.997
S. cerevisiae deletion strains, locus YLR330W, strain CHS5, hits give low values
  normalized growth: 0.988
S. cerevisiae deletion strains, locus YLR342W, strain FKS1 (second series), hits give low values
  normalized growth: 0.909
S. cerevisiae deletion strains, locus YLR342W, strain FKS1, hits give low values
  normalized growth: 0.988
S. cerevisiae deletion strains, locus YLR357W, strain rsc2, hits give low values
  normalized growth: 1
S. cerevisiae deletion strains, locus YLR370C, strain arc18, hits give low values
  normalized growth: 0.975
S. cerevisiae deletion strains, locus YLR371W, strain rom2, hits give low values
  normalized growth: 0.987
S. cerevisiae deletion strains, locus YLR384C, strain iki3, hits give low values
  normalized growth: 0.99
S. cerevisiae deletion strains, locus YLR418C, strain cdc73, hits give low values
  normalized growth: 0.921
S. cerevisiae deletion strains, locus YML016C, strain PPZ1, hits give low values
  normalized growth: 0.989
S. cerevisiae deletion strains, locus YML032C, strain rad52, hits give low values
  normalized growth: 0.99
S. cerevisiae deletion strains, locus YML120C, strain ndi1, hits give low values
  normalized growth: 0.99
S. cerevisiae deletion strains, locus YML124C, strain tub3, hits give low values
  normalized growth: 0.991
S. cerevisiae deletion strains, locus YMR058W, strain fet3, hits give low values
  normalized growth: 0.948
S. cerevisiae deletion strains, locus YMR078C, strain ctf18, hits give low values
  normalized growth: 0.976
S. cerevisiae deletion strains, locus YMR125W, strain sto1, hits give low values
  normalized growth: 0.967
S. cerevisiae deletion strains, locus YMR129W, hits give low values
  normalized growth: 0.988
S. cerevisiae deletion strains, locus YMR205C, strain PFK2, hits give low values
  normalized growth: 0.991
S. cerevisiae deletion strains, locus YMR223W, strain ubp8, hits give low values
  normalized growth: 0.957
S. cerevisiae deletion strains, locus YMR231W, strain pep5, hits give low values
  normalized growth: 0.997
S. cerevisiae deletion strains, locus YMR263W, strain SAP30, hits give low values
  normalized growth: 1.01
S. cerevisiae deletion strains, locus YMR307W, strain GAS1, hits give low values
  normalized growth: 1.14
S. cerevisiae deletion strains, locus YNL067W, strain RPL9B, hits give low values
  normalized growth: 1.02
S. cerevisiae deletion strains, locus YNL071W, strain lat1, hits give low values
  normalized growth: 1
S. cerevisiae deletion strains, locus YNL153C, strain GIM3, hits give low values
  normalized growth: 1.04
S. cerevisiae deletion strains, locus YNL183C, strain NPR1, hits give low values
  normalized growth: 0.955
S. cerevisiae deletion strains, locus YNL209W, strain ssb2, hits give low values
  normalized growth: 0.988
S. cerevisiae deletion strains, locus YNL233W, strain BNI4, hits give low values
  normalized growth: 1.02
S. cerevisiae deletion strains, locus YNL248C, strain rpa49, hits give low values
  normalized growth: 0.987
S. cerevisiae deletion strains, locus YNL250W, strain rad50, hits give low values
  normalized growth: 0.978
S. cerevisiae deletion strains, locus YNL271C, strain bni1, hits give low values
  normalized growth: 0.979
S. cerevisiae deletion strains, locus YNL298W, strain CLA4, hits give low values
  normalized growth: 0.954
S. cerevisiae deletion strains, locus YNL307C, strain MCK1, hits give low values
  normalized growth: 0.906 (active)
S. cerevisiae deletion strains, locus YNL322C, strain KRE1 (second series), hits give low values
  normalized growth: 1
S. cerevisiae deletion strains, locus YNR049C, strain mso1, hits give low values
  normalized growth: 0.965
S. cerevisiae deletion strains, locus YNR052C, strain pop2, hits give low values
  normalized growth: 0.966
S. cerevisiae deletion strains, locus YOL147C, strain pex11, hits give low values
  normalized growth: 0.994
S. cerevisiae deletion strains, locus YOR001W, strain rrp6, hits give low values
  normalized growth: 0.998
S. cerevisiae deletion strains, locus YOR061W, strain CKA2, hits give low values
  normalized growth: 0.986
S. cerevisiae deletion strains, locus YOR069W, strain VPS5, hits give low values
  normalized growth: 0.981
S. cerevisiae deletion strains, locus YOR070C, strain gyp1, hits give low values
  normalized growth: 0.992
S. cerevisiae deletion strains, locus YOR080W, strain dia2, hits give low values
  normalized growth: 0.972
S. cerevisiae deletion strains, locus YOR083W, strain WHI5, hits give low values
  normalized growth: 0.948
S. cerevisiae deletion strains, locus YOR106W, strain vam3, hits give low values
  normalized growth: 0.965
S. cerevisiae deletion strains, locus YOR136W, strain idh2, hits give low values
  normalized growth: 0.977
S. cerevisiae deletion strains, locus YOR144C, strain elg1, hits give low values
  normalized growth: 0.975
S. cerevisiae deletion strains, locus YOR184W, strain ser1, hits give low values
  normalized growth: 0.87 (active)
S. cerevisiae deletion strains, locus YOR231W, strain MKK1, hits give low values
  normalized growth: 1.02
S. cerevisiae deletion strains, locus YOR265W, strain rbl2, hits give low values
  normalized growth: 0.988
S. cerevisiae deletion strains, locus YOR270C, strain vph1, hits give low values
  normalized growth: 0.727 (active)
S. cerevisiae deletion strains, locus YOR290C, strain snf2, hits give low values
  normalized growth: 0.974
S. cerevisiae deletion strains, locus YOR316C, strain cot1, hits give low values
  normalized growth: 0.979
S. cerevisiae deletion strains, locus YPL051W, strain arl3, hits give low values
  normalized growth: 1.01
S. cerevisiae deletion strains, locus YPL078C, strain atp4, hits give low values
  normalized growth: 0.987
S. cerevisiae deletion strains, locus YPL106C, strain sse1, hits give low values
  normalized growth: 0.985
S. cerevisiae deletion strains, locus YPL240C, strain hsp82, hits give low values
  normalized growth: 0.988
S. cerevisiae deletion strains, locus YPL241C, strain CIN2, hits give low values
  normalized growth: 0.99
S. cerevisiae deletion strains, locus YPL256C, strain CLN2, hits give low values
  normalized growth: 0.994
S. cerevisiae deletion strains, locus YPR119W, strain clb2, hits give low values
  normalized growth: 0.983
S. cerevisiae deletion strains, locus YPR141C, strain kar3, hits give low values
  normalized growth: 0.982
S. cerevisiae deletion strains, locus YPR163C, strain tif3, hits give low values
  normalized growth: 0.977
S. cerevisiae deletion strains, locus YPR167C, strain met16, hits give low values
  normalized growth: 0.97
S. cerevisiae deletion strains, strain wtn01, hits give low values
  normalized growth: 0.955
S. cerevisiae strains, strain wild type, hits give low values
  normalized growth: 0.99
